The supplement of paper PMC11732987, “Enantioselective OTUD7B fragment discovery through chemoproteomics screening and high-throughput optimisation” (Communications Chemistry, 2025)

Tests used:
Test in all cases: log2 ratio of Biotin-Ahx-Ub-VS probe labelling (fragment/DMSO); higher = less target engagement (more negative = stronger competition), active = hit call of the paper (q ≤ 0.05, log2 ratio ≤ -1)
Details in all cases: compound concentration: 200 uM; treatment time: 3 h
[1] = target: USP34 (UniProt Q70CQ2)
Outline: (§1)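 HEK293T lysate, 495 µg per sample in Tris/CHAPS/IGEPAL buffer with protease inhibitors, was treated in triplicate with fragment at 200 µM or vehicle for 3 h and then with Biotin-Ahx-Ub-VS at 0.5 µM final for 1 h. Labelled DUBs were NeutrAvidin-enriched, digested with LysC and trypsin, and run by diaPASEF LC-MS/MS. Spectronaut label-free quantities were global-median-normalised, and values are average log2 fragment/vehicle ratios by unpaired t-test on proteins with ≥2 unique peptides.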

[2] = target: T1, USP36 (UniProt Q9P275)
T1 sequence (whole entry): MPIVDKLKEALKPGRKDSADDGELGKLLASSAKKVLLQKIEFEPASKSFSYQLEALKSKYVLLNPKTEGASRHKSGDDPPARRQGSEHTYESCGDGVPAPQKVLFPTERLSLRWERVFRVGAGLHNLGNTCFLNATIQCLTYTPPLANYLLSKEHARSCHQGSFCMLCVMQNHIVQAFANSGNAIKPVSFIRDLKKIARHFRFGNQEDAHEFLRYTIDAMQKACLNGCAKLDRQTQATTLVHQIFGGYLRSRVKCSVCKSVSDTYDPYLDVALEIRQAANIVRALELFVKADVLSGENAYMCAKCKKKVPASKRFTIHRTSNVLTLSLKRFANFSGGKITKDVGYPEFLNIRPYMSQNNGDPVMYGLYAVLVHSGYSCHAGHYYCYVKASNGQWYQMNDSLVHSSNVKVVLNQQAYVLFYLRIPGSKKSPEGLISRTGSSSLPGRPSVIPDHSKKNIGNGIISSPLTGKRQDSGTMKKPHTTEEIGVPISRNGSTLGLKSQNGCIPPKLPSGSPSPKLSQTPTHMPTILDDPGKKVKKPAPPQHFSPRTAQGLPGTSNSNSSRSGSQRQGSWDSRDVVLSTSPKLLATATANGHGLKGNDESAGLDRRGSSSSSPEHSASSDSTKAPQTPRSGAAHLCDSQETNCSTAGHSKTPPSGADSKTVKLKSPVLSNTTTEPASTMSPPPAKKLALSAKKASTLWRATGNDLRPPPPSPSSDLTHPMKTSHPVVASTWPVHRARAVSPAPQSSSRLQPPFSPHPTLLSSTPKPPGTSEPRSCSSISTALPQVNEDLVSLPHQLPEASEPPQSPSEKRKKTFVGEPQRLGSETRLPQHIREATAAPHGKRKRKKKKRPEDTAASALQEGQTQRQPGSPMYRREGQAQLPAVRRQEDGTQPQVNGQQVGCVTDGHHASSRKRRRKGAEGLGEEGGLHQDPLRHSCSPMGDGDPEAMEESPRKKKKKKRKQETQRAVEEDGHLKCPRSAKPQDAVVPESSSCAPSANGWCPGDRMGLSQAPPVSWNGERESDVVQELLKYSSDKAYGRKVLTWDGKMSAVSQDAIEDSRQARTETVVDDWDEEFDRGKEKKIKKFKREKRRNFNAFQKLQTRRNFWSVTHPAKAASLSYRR
Outline: as §1

[3] = target: T2, USP38 (UniProt Q8NB14)
T2 sequence (whole entry): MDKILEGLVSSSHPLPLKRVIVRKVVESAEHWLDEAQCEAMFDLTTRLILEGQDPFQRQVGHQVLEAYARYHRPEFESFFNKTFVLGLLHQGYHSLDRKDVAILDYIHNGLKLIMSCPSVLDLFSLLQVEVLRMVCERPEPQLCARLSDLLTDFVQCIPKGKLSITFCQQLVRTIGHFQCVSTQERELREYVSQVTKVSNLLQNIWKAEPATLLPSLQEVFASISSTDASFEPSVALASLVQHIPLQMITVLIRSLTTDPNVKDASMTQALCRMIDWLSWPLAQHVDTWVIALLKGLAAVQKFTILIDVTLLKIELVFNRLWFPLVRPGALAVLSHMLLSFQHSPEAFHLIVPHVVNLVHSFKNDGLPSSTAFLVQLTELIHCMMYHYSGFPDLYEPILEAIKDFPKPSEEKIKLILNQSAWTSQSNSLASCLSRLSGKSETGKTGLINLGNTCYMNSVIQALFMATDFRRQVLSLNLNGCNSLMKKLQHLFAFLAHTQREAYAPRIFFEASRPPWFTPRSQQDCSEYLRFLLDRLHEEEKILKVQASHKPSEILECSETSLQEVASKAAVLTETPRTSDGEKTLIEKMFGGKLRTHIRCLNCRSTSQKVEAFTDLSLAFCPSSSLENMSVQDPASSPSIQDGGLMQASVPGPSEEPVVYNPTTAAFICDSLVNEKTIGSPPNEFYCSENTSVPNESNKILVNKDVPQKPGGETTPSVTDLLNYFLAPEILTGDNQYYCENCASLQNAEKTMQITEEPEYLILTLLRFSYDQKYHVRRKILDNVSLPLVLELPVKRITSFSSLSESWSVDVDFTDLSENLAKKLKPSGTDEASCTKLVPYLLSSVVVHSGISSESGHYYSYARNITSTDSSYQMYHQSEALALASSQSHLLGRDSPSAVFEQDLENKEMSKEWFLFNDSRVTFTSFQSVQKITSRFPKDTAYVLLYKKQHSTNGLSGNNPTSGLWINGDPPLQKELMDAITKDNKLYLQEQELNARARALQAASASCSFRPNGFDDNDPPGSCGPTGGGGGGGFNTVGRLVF
Outline: as §1

[4] = target: T3, USP39 (UniProt Q53GS9)
T3 sequence (whole entry): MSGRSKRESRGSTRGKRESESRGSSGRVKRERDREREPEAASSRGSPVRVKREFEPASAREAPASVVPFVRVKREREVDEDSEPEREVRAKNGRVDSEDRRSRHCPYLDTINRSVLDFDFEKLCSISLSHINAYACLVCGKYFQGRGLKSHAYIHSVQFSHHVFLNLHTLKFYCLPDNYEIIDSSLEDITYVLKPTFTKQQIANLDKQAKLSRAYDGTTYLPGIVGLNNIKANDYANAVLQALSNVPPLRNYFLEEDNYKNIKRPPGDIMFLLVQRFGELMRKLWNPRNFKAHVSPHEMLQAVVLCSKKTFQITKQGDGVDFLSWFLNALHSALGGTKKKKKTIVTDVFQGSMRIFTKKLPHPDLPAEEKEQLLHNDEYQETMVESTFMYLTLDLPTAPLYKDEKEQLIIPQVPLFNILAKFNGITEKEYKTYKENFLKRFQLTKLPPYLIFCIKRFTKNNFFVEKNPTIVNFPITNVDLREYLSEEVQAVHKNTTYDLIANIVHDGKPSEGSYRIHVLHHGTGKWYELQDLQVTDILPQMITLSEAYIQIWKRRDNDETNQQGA
Outline: as §1

[5] = target: T4, USP4 (UniProt Q13107)
T4 sequence (whole entry): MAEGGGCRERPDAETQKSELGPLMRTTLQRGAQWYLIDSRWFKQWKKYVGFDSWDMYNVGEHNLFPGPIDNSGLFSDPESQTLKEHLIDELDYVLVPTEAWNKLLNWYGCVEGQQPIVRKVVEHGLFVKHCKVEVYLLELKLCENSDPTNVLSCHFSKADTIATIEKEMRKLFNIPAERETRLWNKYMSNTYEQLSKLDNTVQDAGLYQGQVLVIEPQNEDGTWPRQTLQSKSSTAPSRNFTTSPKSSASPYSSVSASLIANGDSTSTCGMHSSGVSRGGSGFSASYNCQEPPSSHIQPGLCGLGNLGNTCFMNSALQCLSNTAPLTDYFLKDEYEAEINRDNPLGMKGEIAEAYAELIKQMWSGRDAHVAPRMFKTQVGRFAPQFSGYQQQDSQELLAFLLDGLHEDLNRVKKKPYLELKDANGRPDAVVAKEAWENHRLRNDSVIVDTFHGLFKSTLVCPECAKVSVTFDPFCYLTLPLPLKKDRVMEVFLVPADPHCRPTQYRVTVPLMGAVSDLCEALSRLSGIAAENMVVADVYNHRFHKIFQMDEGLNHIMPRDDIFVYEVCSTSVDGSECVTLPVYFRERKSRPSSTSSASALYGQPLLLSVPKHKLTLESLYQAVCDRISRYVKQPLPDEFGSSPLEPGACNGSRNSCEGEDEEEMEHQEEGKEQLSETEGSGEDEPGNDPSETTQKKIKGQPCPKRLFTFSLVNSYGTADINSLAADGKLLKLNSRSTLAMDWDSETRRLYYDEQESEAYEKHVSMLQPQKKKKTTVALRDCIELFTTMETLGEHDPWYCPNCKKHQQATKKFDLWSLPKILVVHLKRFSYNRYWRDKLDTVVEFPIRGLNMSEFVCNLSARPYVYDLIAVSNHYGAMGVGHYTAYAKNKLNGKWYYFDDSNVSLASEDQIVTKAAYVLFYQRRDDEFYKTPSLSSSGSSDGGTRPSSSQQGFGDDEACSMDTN
Outline: as §1

Measured: log2 ratio of Biotin-Ahx-Ub-VS probe labelling

Sequence of USP34 (Q70CQ2 whole entry, the tested form may be a part): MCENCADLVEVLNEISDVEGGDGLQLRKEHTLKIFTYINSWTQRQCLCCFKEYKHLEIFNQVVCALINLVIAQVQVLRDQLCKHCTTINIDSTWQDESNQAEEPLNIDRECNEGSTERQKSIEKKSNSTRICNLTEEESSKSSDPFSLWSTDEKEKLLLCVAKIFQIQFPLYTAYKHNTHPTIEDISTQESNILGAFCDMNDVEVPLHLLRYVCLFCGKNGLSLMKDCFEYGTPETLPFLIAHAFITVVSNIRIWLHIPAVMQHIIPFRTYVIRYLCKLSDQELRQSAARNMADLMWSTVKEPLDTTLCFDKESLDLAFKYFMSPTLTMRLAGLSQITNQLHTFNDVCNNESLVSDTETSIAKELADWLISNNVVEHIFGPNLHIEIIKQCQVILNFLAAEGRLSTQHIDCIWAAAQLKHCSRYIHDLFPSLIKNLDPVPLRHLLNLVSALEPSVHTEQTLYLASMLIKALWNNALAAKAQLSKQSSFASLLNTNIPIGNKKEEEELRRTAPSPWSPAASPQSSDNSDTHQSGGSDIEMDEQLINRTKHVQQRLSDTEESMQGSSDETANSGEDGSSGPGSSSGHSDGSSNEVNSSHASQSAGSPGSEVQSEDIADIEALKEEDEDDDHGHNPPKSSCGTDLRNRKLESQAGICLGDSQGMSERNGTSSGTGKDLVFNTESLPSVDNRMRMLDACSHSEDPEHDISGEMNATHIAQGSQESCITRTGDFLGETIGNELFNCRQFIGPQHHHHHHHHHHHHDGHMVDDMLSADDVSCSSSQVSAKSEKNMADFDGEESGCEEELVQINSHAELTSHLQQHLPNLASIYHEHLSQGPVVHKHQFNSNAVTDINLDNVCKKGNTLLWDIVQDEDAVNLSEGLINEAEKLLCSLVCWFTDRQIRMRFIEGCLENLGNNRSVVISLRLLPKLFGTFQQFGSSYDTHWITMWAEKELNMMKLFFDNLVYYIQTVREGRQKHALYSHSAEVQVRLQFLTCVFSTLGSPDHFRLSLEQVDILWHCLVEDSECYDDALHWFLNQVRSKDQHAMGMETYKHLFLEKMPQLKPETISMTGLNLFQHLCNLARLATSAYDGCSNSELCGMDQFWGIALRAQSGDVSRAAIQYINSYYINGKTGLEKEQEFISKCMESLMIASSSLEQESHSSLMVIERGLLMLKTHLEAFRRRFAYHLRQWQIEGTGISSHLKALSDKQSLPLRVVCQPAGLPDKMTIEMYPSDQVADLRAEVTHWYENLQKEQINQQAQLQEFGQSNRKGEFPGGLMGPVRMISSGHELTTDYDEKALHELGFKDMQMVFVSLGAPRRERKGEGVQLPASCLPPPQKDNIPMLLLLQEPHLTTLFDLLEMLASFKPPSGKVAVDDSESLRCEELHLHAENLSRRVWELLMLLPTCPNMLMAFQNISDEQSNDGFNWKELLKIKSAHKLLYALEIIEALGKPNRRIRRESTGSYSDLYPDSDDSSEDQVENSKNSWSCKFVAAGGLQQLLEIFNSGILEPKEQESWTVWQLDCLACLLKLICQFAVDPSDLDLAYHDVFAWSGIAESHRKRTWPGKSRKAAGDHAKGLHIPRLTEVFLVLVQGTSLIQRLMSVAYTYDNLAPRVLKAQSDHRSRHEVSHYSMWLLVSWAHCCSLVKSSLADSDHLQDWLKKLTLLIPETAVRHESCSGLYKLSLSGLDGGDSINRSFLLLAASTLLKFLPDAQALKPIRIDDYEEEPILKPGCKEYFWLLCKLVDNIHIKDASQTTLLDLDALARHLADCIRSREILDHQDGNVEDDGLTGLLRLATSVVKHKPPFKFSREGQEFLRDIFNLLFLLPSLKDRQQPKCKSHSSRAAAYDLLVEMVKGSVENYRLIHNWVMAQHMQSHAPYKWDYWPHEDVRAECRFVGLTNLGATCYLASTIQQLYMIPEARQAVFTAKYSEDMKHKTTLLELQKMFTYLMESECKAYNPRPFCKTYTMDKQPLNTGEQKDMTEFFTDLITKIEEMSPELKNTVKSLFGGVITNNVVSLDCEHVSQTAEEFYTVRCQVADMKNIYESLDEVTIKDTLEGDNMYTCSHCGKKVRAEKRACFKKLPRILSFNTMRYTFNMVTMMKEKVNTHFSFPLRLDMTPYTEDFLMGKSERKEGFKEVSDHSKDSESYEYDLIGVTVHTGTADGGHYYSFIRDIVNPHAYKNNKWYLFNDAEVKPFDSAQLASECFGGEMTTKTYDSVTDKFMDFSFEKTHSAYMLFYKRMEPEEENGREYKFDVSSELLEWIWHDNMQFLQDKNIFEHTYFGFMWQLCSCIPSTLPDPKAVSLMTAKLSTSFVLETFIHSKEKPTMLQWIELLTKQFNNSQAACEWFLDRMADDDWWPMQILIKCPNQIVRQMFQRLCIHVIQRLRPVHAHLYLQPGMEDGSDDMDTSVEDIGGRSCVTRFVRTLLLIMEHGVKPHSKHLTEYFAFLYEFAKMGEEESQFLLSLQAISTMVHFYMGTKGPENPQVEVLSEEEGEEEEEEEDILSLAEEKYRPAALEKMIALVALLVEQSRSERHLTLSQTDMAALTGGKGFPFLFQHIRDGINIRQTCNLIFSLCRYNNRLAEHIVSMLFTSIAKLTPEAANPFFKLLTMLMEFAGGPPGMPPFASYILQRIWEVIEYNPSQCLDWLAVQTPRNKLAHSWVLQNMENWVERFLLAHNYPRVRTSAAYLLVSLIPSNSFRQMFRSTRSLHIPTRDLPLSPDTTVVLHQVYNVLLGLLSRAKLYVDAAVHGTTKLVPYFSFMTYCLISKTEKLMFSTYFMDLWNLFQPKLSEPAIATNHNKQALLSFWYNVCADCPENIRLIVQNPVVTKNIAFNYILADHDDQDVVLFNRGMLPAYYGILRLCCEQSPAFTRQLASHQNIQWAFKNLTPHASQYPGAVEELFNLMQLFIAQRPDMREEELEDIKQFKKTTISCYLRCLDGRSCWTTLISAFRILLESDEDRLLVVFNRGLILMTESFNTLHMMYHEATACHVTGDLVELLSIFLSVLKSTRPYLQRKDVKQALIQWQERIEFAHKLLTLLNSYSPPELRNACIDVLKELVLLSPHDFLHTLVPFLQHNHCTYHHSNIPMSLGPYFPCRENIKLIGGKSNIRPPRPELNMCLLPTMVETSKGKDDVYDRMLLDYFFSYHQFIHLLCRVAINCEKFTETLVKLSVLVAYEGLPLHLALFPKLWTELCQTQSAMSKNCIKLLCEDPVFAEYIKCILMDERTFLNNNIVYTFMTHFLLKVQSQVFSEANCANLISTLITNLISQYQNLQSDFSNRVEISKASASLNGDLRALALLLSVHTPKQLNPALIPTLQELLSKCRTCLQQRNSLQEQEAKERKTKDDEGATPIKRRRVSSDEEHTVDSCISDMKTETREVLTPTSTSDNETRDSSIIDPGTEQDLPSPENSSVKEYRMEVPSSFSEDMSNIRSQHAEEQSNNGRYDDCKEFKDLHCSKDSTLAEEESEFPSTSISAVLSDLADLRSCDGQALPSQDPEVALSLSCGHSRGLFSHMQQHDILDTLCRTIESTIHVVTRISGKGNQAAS

COc1cccc(CN(C)C(=O)CCl)c1
inactive: [1] 0.0183 | [2] -0.187 | [3] 0.0437 | [4] 0.0189 | [5] -0.4
